We go through 92 molecules from PubChem BioAssay AID449762 (Southern Research Specialized Biocontainment Screening …, 2010).

In all, about 330,000 compounds went through this assay and about 1,900 (0.58%) were called active. Not shown: some 4% with an inconclusive outcome. Rule as the data show it: inconclusive = inhibition above about 70% without an active follow-up result; inactive = below that. The list is a sample of the results. Potency and affinity values are given separately.

This assay is described as follows: M. tuberculosis growth inhibition, HTS (AID 449762).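 Also: bacterial growth assessed after seven days of incubation.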 The note with it: M. tuberculosis H37Rv growth inhibition, 7H9 media; at 25 µM; active compounds read high.
Regarding `Cc1ccc(C(=O)Nc2nc(C(C)(C)C)cs2)s1`, the inhibition – broadly, the change of the read-out against control, counted positive when it falls – was 56.8% (inactive).

Turning to `Cc1ccc2nc(-c3ccc(NS(C)(=O)=O)cc3)cc(-c3ccccc3)c2c1`, the inhibition is 0.07% (inactive). As to `Clc1ccc2nc(-c3ccncc3)cc(-c3ccccc3)c2c1`, the inhibition is 3.77% (inactive). On to `COc1ccc(S(=O)(=O)N2CCN(C(=O)c3ccco3)CC2)cc1C(C)(C)C`, for which the inhibition was -13.2% (inactive). Turning to `Cc1cccc(Sc2ccc([N+](=O)[O-])cc2[N+](=O)[O-])n1`, the inhibition is 19.9% (inactive). In the case of `Cc1cc(C)nc(Sc2ccc([N+](=O)[O-])cc2[N+](=O)[O-])n1`, the inhibition was 0.29% (inactive). Take `C/C(=C\C(=O)c1ccc(C)o1)Nc1ccc(C(=O)O)cc1C`: the inhibition was -5.52% (inactive).

Take `COc1ccc(OC)c(N/C(C)=C/C(=O)c2ccc(C)o2)c1`: the inhibition is 5.43% (inactive). For the molecule `Cc1ccn2c(-c3csc(NCc4ccco4)n3)c(C)nc2c1`, the inhibition is 7.31% (inactive). In the case of `Cc1nc2sccn2c1-c1csc(NCc2ccccc2)n1` it was 54.7% (inactive); in that of `O=C(COC(=O)CCN1C(=O)c2ccccc2C1=O)Nc1ccccc1[N+](=O)[O-]`, -0.89% (inactive); in that of `Cc1ccc(NC(=O)C2C3/C=C\CCCCC32)cc1` (configuration not stated), -6.56% (inactive). As for `O=C(Nc1ccccc1)C1C2/C=C\CCCCC21` (configuration not stated), the figure is 5.24% (inactive). On to `Cc1cc(F)ccc1S(=O)(=O)N1CCCOC1CNC(=O)C(=O)NC1CCCCC1` (configuration not stated), for which the inhibition was -6.82% (inactive). Regarding `CCOC(=O)N1CCN(c2c(NCCCN3CCCCCC3)c(=O)c2=O)CC1`, the inhibition was 1.01% (inactive). On to `CCOC(=O)/C(=N/Nc1ccccc1)N1CCCc2ccccc21`, for which the inhibition is 0.18% (inactive). For the molecule `CCOC(=O)/C(=N/Nc1ccccc1OC)N1CCCc2ccccc21`, the inhibition is 0.45% (inactive). In the case of `Cc1ccc(S(=O)(=O)Cc2sc3ccccc3[n+]2C)cc1` it was -1.05% (inactive); in that of `COc1ccc(NC(=O)C(CC(=O)O)Cc2ccccc2)cc1` (configuration not stated), -9.83% (inactive); in that of `Cc1ccc(SCCNC(=O)/C=C/c2ccc(Cl)cc2)cc1`, -7.24% (inactive). In the case of `CC(=O)c1ccc(-c2ccc(/C=C(/Sc3n[nH]c(C)n3)C(=O)O)o2)cc1` it was -2.81% (inactive); in that of `Cc1nc(S/C(=C/c2ccc(-c3ccc(C(=O)O)cc3)o2)C(=O)O)n[nH]1`, -0.51% (inactive); in that of `CCCN1CCN(C(=O)c2ccc(CS(=O)c3ccc(Cl)cc3)o2)CC1` (configuration not stated), -5.84% (inactive).

For `Cc1ccc(C(=O)N(c2ccccn2)C(C)c2ccco2)cc1C` (configuration not stated), the inhibition was 6.78% (inactive).

Regarding `c1ccc(-c2nc(CSc3nnc(-c4cccs4)o3)cs2)cc1`, the inhibition is 3.49% (inactive). As to `Cc1ccc(Nc2nc(CSc3n[nH]c(N)n3)cs2)cc1`, the inhibition was 0.79% (inactive). As for `CCc1ccc(NC(=O)C(NS(=O)(=O)c2ccc3c(c2)CCN3C(C)=O)C(C)C)cc1` (configuration not stated), the inhibition was 0.33% (inactive). Take `CCN(CC)c1nc(Nc2ccc([N+](=O)[O-])cc2)nc(N(CC)CC)n1`: the inhibition is 6% (inactive).

For the molecule `Cc1ccc(Nc2nc(N)c3ccccc3n2)cc1Cl`, the inhibition is 11.2% (inactive). For `Cc1ccc(NC(=O)c2ccsc2)cc1NS(C)(=O)=O`, the inhibition was -6.89% (inactive).

As for `C=CCc1c(C)nc(C)nc1N/N=C/c1ccc([N+](=O)[O-])cc1`, the inhibition is -6.42% (inactive). As to `CN1CCN(C(=O)CCn2c(=O)c3cccn3c3cccnc32)CC1`, the inhibition was 6.95% (inactive).

On to `O=C(Cn1c(=O)c2cccn2c2cccnc21)N1CCN(c2ccc(Cl)cc2)CC1`, for which the inhibition was 0.96% (inactive).

As for `Cc1cc2nc(C3CCN(Cc4nnnn4Cc4ccccc4)CC3)[nH]c2cc1C`, the inhibition is 34% (inactive). As for `Cc1ccc(CN2CCC(c3nc4ccc(Cl)cc4[nH]3)CC2)cc1`, the inhibition was 2.51% (inactive). For `CC(=O)Nc1ccc(SCC(=O)Nc2sccc2C#N)cc1`, the inhibition was -2.99% (inactive). Consider `O=C(OCC(=O)c1c[nH]c2ccccc12)c1ccc(Br)o1`, for which the inhibition was 5.56% (inactive).

For `O=C(OCC(=O)c1c[nH]c2ccccc12)c1cncc(Br)c1`, the inhibition was -0.17% (inactive). As to `CCOC(=O)c1c(NC(=O)c2ccccc2C(=O)O)sc2c1CCCC2`, the inhibition was -6.92% (inactive). In the case of `CCOC(=O)c1c(NC(=O)c2ccccc2C(=O)O)sc2c1CCC2`, the inhibition is -2.86% (inactive). As for `CCN1CCN(CC(O)COc2ccc(C)c(C)c2)CC1` (configuration not stated), the figure is 4.44% (inactive).

Regarding `COC(=O)c1sccc1NC(=O)c1ccccc1C(=O)O`, the inhibition is 1.76% (inactive).

In the case of `CCn1nc(NC(=O)c2ccncc2)c2cc3ccccc3nc21`, the inhibition was 2.23% (inactive). In the case of `CCn1nc(NC(=O)c2ccncc2)c2cc3ccc(C)cc3nc21`, the inhibition is 4.05% (inactive). Consider `O=C(Nc1ccccc1C(=O)O)c1cc(S(=O)(=O)N2CCCCC2)c(Cl)cc1Cl`, for which the inhibition is -1.16% (inactive).

As for `CCn1c2ccc(CC(=O)O)cc2c2cc(CC(=O)O)ccc21`, the inhibition is -11.4% (inactive). As for `COc1ccc(NC(=O)CN2CCN(CC(=O)Nc3ccccc3F)CC2)c(OC)c1`, the inhibition was -3.25% (inactive). Take `Cc1ccc(NC(=O)c2nc[nH]c2C(=O)NCCCNC(=O)c2[nH]cnc2C(=O)Nc2ccc(C)cc2)cc1`: the inhibition was 5.52% (inactive). As for `Cc1ccc(Nc2ccc(-n3ccnc3)nn2)cc1C`, the figure is -0.37% (inactive); as for `c1ccc(Nc2ccc(-n3ccnc3)nn2)cc1`, -2% (inactive).

On to `COCc1cc(=O)[nH]c(/N=C(\N)Nc2ccc(C)cc2)n1`, for which the inhibition is -14.4% (inactive).

As for `Cc1nn(C)c(C)c1Nc1ccc(N2C(=O)C3C4C=CC(C4)C3C2=O)cc1[N+](=O)[O-]` (configuration not stated), the inhibition is 10.1% (inactive).

As for `CCCn1nnnc1SCC(=O)N1C(C)CCCC1C` (configuration not stated), the inhibition was 5.01% (inactive). In the case of `COc1ccccc1COCC(O)CNCCc1ccc(C(F)(F)F)cc1` (configuration not stated) it was 1.34% (inactive); in that of `COc1ccc(C(OCC(O)CNCCc2ccccc2)c2ccc(OC)cc2)cc1` (configuration not stated), 19.9% (inactive). In the case of `O=C(O)CCn1nnc(-c2ccccc2)n1` it was -0.81% (inactive); in that of `COc1ccc(OCC(=O)N(Cc2ccco2)C2CCS(=O)(=O)C2)cc1` (configuration not stated), 3.83% (inactive). Turning to `Cc1ccc(S(=O)(=O)N2CCCCC2)cc1NC(=O)C1CCC1`, the inhibition is 0.72% (inactive). As to `Cc1ccc(-c2nc3ccsc3c(=O)[nH]2)cc1`, the inhibition was 5.58% (inactive). Take `Cc1ccc(-c2nc3ccccc3c(=O)o2)cc1`: the inhibition was 12.5% (inactive). As for `C=CCN1C(=O)/C(=C/c2cccs2)S/C1=N\S(=O)(=O)c1ccc(F)cc1`, the figure is 0.38% (inactive); as for `COc1ccc(NC(=O)CCNC(=O)C2CCN(S(=O)(=O)c3ccc(OC)cc3)CC2)cc1`, 10.1% (inactive). In the case of `O=C(COc1cc(O)c2c(=O)cc(-c3ccccc3)oc2c1)c1ccccc1` it was -3.97% (inactive); in that of `CC(C)(C)OC(=O)COc1cc(O)c2c(=O)cc(-c3ccccc3)oc2c1`, 39.4% (inactive); in that of `CSc1nnc(-c2cc(Br)ccc2N=Cc2c(C)[nH]n(-c3ccccc3)c2=O)c(=O)[nH]1`, 4.16% (inactive).

Consider `O=[N+]([O-])c1c(Nc2ccccc2O)cc(N2CCOCC2)c2nonc12`, for which the inhibition was 0.81% (inactive). In the case of `CCOC(=O)C1CCCN(S(=O)(=O)c2ccc(-c3cc(C)no3)s2)C1` (configuration not stated), the inhibition is 3.93% (inactive). For `CCO[C@@H]1OC(C(=O)NCc2nc3ccccc3[nH]2)=C[C@H](c2ccccc2)[C@H]1CCCO`, the inhibition is 10.6% (inactive).

As to `CCO[C@H]1OC(C(=O)NCc2nc3ccccc3[nH]2)=C[C@@H](c2ccccc2)[C@@H]1CCCO`, the inhibition was -4.83% (inactive). Turning to `O=C(CSc1nc2ccccc2nc1N1CCCCC1)N1CCN(c2ccccc2)CC1`, the inhibition was -7.86% (inactive). Take `Cc1ccc(C)n1CCN1CCN(C(=O)CSc2nc3ccccc3nc2N2CCOCC2)CC1`: the inhibition is 5.46% (inactive). Regarding `COc1ccc2[nH]c(=O)c(CN(CC3CCCO3)S(=O)(=O)c3ccccc3)cc2c1` (configuration not stated), the inhibition was 2.57% (inactive). For `Cc1ccccc1OCC(=O)NNC(=O)C1CCCCC1C(=O)O` (configuration not stated), the inhibition is 2.25% (inactive). For the molecule `Cc1ccc(C)c(N(C(=O)c2nsc(Cl)c2Cl)C(C(=O)NC2CCCC2)c2ccc(O)cc2)c1` (configuration not stated), the inhibition was -2.81% (inactive). As to `Cc1cccc(N(C(=O)c2nsc(Cl)c2Cl)C(C(=O)NC2CCCC2)c2ccc(O)cc2)c1` (configuration not stated), the inhibition was -12.7% (inactive). Turning to `C=CCc1c(C)nn(CC(=O)O)c1-c1ccccc1`, the inhibition was -6.59% (inactive). `COc1ccc(S(=O)(=O)N2CCC(C(=O)NC(c3nc4ccccc4[nH]3)C(C)C)CC2)cc1` (configuration not stated): the inhibition was -6.28% (inactive). With `O=C(Nc1cc(S(=O)(=O)N2CCOCC2)ccc1N1CCCC1)C1COc2ccccc2O1` (configuration not stated), the inhibition is -4.41% (inactive).

For `COC(=O)/C(=C1/Oc2ccc(C(C)(C)C)cc2S1)C(F)(F)F`, the inhibition was -1.9% (inactive). In the case of `COC(=O)/C(=C1/Oc2ccc(C)cc2S1)C(F)(F)F`, the inhibition was 4.4% (inactive). For `O=S(=O)(c1ccc(Cl)c(NC(=S)Nc2cccc(O)c2)c1)N1CCOCC1`, the inhibition is 1.85% (inactive). On to `CC12CCC(=O)N1C(C(=O)N1CCN(S(=O)(=O)c3cccc(C(F)(F)F)c3)CC1)CS2` (configuration not stated), for which the inhibition was 2.29% (inactive). With `CC1CC1C(=O)Nc1nc2ccc(Cl)cc2s1` (configuration not stated), the inhibition was 16.9% (inactive). Turning to `O=C(Nc1nc2ccc(Cl)cc2s1)C1CC1`, the inhibition is 7.91% (inactive). Take `O=C(Cc1nnc(NC(=O)Nc2ccc(F)cc2)s1)NCc1ccccc1`: the inhibition is -2.08% (inactive).

Consider `COc1ccc(N2C(=O)CCC2=O)cc1`, for which the inhibition is -16.1% (inactive). As for `CCOc1ccc(C(=O)NNC(=O)CN2C(=O)C3CC=CCC3C2=O)cc1OC` (configuration not stated), the figure is 3.32% (inactive).

Turning to `CCN(C(=O)COC(=O)CNC(=O)c1sc2ccccc2c1Cl)C1CCCCC1`, the inhibition is 39.4% (inactive). As to `CN(C(=O)COC(=O)c1cc(NS(=O)(=O)c2cc([N+](=O)[O-])ccc2Cl)ccc1O)C1CCCCC1`, the inhibition is 0.85% (inactive). In the case of `CC1CCCC(NC(=O)COC(=O)c2sc3ccccc3c2Cl)C1C` (configuration not stated), the inhibition was -11.1% (inactive).

Turning to `CN(C(=O)COC(=O)c1ccc(Cl)cc1N)C1CCCCC1`, the inhibition was -0.1% (inactive). As for `C=CCn1c(N)c(C(=O)N2CCOCC2)sc1=S`, the figure is -5.77% (inactive).
